EBV gp42 inh: inhibitors of Epstein-Barr virus glycoprotein 42. Fluorescence polarization binding assay, mP read-out. inhibition, % (tested at 21.74 µM). 220,000 compounds, 0.42% hits. AID 1085; in the data active means inhibition above about 50%
PABP polyA inh: blocks human PABP binding to poly(A) RNA. P11940. fluorescence polarization. calls only at 35 µM. 290,000 compounds, 1% hits;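 further: calls also rest on retests at 20 µM and on dose response follow-up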
MEX-5 binding: C. elegans MEX-5 TCR-2 RNA binding activity | Q9XUB2 | MEX-5/FITC-TCR2 RNA binding, fluorescence polarization; stronger effect = lower value | activity score (negative = inhibition of binding), % at 10 µM | 300,000 compounds, 0.38% hits | AID 1832;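 active means inhibition past about -25% in most replicates, and total fluorescence under double the plate's negative control median, limit read from the data; inconclusive means replicates evenly split on the limit, or fluorescence at least double controls; inactive means too little inhibition in most replicates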
eIF4H FP inh: inhibitors of RNA binding by human eIF4H | eIF4H fluorescence polarization binding assay | AID 2012 | inhibition, % at 35 µM | 290,000 compounds, 0.94% hits | Q15056;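 further: calls also rest on retests at 20 µM and on dose response follow-up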
PABP1 MLLE inh: inhibitors of microRNA-mediated deadenylation, human PABP1 MLLE binding. inhibition, % at 20 µM. P11940. 360,000 compounds, 0.36% hits. GST-MLLE / FITC-PAM2 fluorescence polarization; in the data active means inhibition above about 35%, passing the limit was not always enough
Hits are given with their value; n = inactive; u = inconclusive; x = not tested or not shown; + = active, no number. A selection: hits, their analogues and other compounds. The true share with any hit is near 1.8%. Unless noted, how the calls were made is not given here.

SMILES | EBV gp42 inh | PABP polyA inh | MEX-5 binding | eIF4H FP inh | PABP1 MLLE inh
O=C(N/N=C/C=C/c1ccccc1[N+](=O)[O-])c1cccs1 | n | n | n | n | n
Nc1nc2c(ncn2[C@@H]2O[C@H](CNCc3cnc(N4CCOCC4)s3)[C@@H](O)[C@H]2O)c(=O)[nH]1 | x | x | x | x | n
CC(C)CN1CCN(Cc2ccc(CN3CCCCC3)s2)CC1CCO (stereo not drawn) | n | + | n | 62.7 | n
CCCCN1C(=O)/C(=C2\SC(N3CCCCC3)=NC2=O)c2ccccc21 | n | n | n | n | 40
O=C(O)/C=C/C(=O)N1CCN(S(=O)(=O)c2cc(C(F)(F)F)ccc2Cl)CC1 | n | + | n | 2.1 | n
COc1ccc(N=C2NC(=O)/C(=C/c3ccco3)S2)cc1 | n | n | n | 66.1 | n
CCOCc1cnc(C)nc1NCC(=O)c1c(C)[nH]c2ccc(OC)cc12 | n | + | n | + | n
CC(=O)Nc1ccc(S(=O)(=O)NCC(=O)N2CCN(S(=O)(=O)c3cccs3)CC2)cc1 | x | x | x | x | 43
CCNC(=O)C1(C)CCCN(C(=O)c2ccc3c(c2)C(C)(C)CCC3(C)C)C1 (stereo not drawn) | x | x | x | x | n
N=C1S/C(=C\c2ccco2)C(=O)N1c1ccc2c(c1)OCO2 | n | + | n | n | n
Cc1ccc(-c2nc3cnccn3c2Nc2c(C)cccc2C)o1 | n | n | n | n | 39
c1ccc(Cc2nn3c(-c4ccncc4)nnc3s2)cc1 | n | n | n | n | 37.8
CCc1nnc(NC(=O)CSc2ccc(-c3ccc(F)cc3)nn2)s1 | n | n | n | n | x
O=S1(=O)CCN(C2CC2)CC1 | x | x | x | x | n
O=C(NC(c1ccc(-c2ccccc2)cc1)c1cnccn1)C1CCN(Cc2ccc3c(c2)OCO3)CC1 (stereo not drawn) | x | x | x | x | n
CCc1n(CC(O)COC2CCCCC2)c2ccccc2[n+]1C (stereo not drawn) | n | + | n | n | n
CCOC(=O)CSc1c(-c2ccccc2)c2cc(Cl)ccc2[nH]c1=O | n | n | n | + | n
CCc1nc2oc3cc(OC)ccc3c(=O)c2c(=O)n1Cc1ccco1 | n | + | x | 52 | n
CCC1(CC)C(C#N)C(=O)NC(=O)C1C#N (stereo not drawn) | x | x | x | x | n
CCN(C(=O)CN1CCCc2cc(C)ccc21)c1c(N)n(Cc2ccccc2)c(=O)[nH]c1=O | x | x | x | x | n
Nc1ncnc2c1ncn2[C@@H]1O[C@H](CNC(=O)[C@@H](N)Cc2ccc(C(=O)c3ccccc3)cc2)[C@@H](O)[C@H]1O | x | x | x | x | n
CN1CCC(N(C)S(=O)(=O)c2ccc(NC(=O)COc3ccc(F)cc3Cl)cc2)CC1 | x | + | n | n | n
NC(=O)COC(=O)CCCSc1nc2ccccc2s1 | n | n | n | n | n
COCc1ccc(CN2CCc3c([nH]c4ccccc34)C2CC(C)C)o1 (stereo not drawn) | n | + | n | n | n
COc1cccc(-n2sc3c(c2=S)-c2cc(OC)ccc2NC3(C)C)c1 | n | n | n | n | n
SMILES | EBV gp42 inh | PABP polyA inh | MEX-5 binding | eIF4H FP inh | PABP1 MLLE inh
O=C(NC(=S)Nc1ccc(CN2CCCCC2)cc1)c1ccco1 | n | n | n | n | 36
COCCCn1c(N)c(-c2nc3ccccc3n2C)c2nc3ccccc3nc21 | n | n | -34.1 | n | n
O=C(CCl)N1N=C(c2ccco2)CC1c1ccco1 (stereo not drawn) | x | + | n | 54 | n
CC(=O)C1=CCC(c2ccc(Cl)cc2)N(S(=O)(=O)c2ccccc2C)C1 (stereo not drawn) | x | x | x | x | n
O=C1CCCC2=C1C(c1ccc(Br)cc1)c1c([nH]c(=S)[nH]c1=O)N2 (stereo not drawn) | n | n | n | n | n
CN1C(=O)C(N=Nc2ccc([N+](=O)[O-])cc2)SC1=S (stereo not drawn) | x | x | x | x | n
CCN(CC(=O)N1CCCC1)S(=O)(=O)c1ccc(Br)cc1 | x | n | n | n | n
COc1cc(NS(=O)(=O)c2ccc(NC(=S)NC(=O)/C=C/c3ccc(F)cc3)cc2)ncn1 | n | n | n | n | 40.5
Cc1ccc2[nH]c(=O)c(C(c3nnnn3CC3CCCO3)N3CCc4ccccc4C3)cc2c1 (stereo not drawn) | n | n | n | n | 78
OC(c1ccc(F)c(F)c1)c1nc(-c2csc3ccccc23)cs1 (stereo not drawn) | x | x | x | x | n
CCCCCC(=O)N1CC2(CC)CN(C(=O)CCCCC)CC(CC)(C1)C2=O | n | + | n | 99 | n
Cn1c(=O)c2[nH]c(-c3ccccc3)nc2n(C)c1=O | n | n | x | n | x
CC(C(=O)O)N1C(=O)/C(=C/c2cccn2C)SC1=S (stereo not drawn) | n | + | x | n | n

From PubChem
